Measurements reported in PubChem BioAssay (NCATS).
Results filed as inconclusive are left out. Calls of active or inactive are those of the source. The call rests on the fitted dose curve; in most records, active means well fitted inhibition curve with a large enough effect; inconclusive means small, poorly fitted or top-dose-only effect; inactive means flat fitted curve, though single readings scatter.

What was measured:
[1] = qHTS profiling for inhibitors of Plasmodium falciparum proliferation (AID 504749); further: nearly all actives have a fitted effect of over 60% in size;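 on activity, negative = inhibition: 0% = DMSO vehicle and full inhibition = artemisinin control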; settings: P. falciparum in erythrocytes, SYBR Green DNA, 72 h
In short: (§1)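 P. falciparum-infected erythrocytes (0.3% parasitemia, 2.5% hematocrit) incubated with compound 72 h at 37 C, 5% CO2. Parasite DNA detected by SYBR Green after lysis, overnight at room temperature; normalised to 0.29 uM artemisinin and DMSO.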

3D7 = test: as above; settings: P. falciparum in erythrocytes, SYBR Green DNA, 72 h; series mostly up to 28.7 µM
In short: as §1

7G8 = test: as above; settings: P. falciparum in erythrocytes, SYBR Green DNA, 72 h; series mostly up to 28.7 µM
In short: as §1

AA1029 = test: as above; settings: P. falciparum in erythrocytes, SYBR Green DNA, 72 h; series mostly up to 28.7 µM
In short: as §1

AS120 = test: as above; settings: P. falciparum in erythrocytes, SYBR Green DNA, 72 h; series mostly up to 28.7 µM
In short: as §1

ATS189 = test: as above; settings: P. falciparum in erythrocytes, SYBR Green DNA, 72 h; series mostly up to 28.7 µM
In short: as §1

ATS95 = test: as above; settings: P. falciparum in erythrocytes, SYBR Green DNA, 72 h; series mostly up to 28.7 µM
In short: as §1

C2A = test: as above; settings: P. falciparum in erythrocytes, SYBR Green DNA, 72 h; series mostly up to 28.7 µM
In short: as §1

CP185 = test: as above; settings: P. falciparum in erythrocytes, SYBR Green DNA, 72 h; series mostly up to 28.7 µM
In short: as §1

CP191 = test: as above; settings: P. falciparum in erythrocytes, SYBR Green DNA, 72 h; series mostly up to 28.7 µM
In short: as §1

CP192 = test: as above; settings: P. falciparum in erythrocytes, SYBR Green DNA, 72 h; series mostly up to 28.7 µM
In short: as §1

CP194 = test: as above; settings: P. falciparum in erythrocytes, SYBR Green DNA, 72 h; series mostly up to 28.7 µM
In short: as §1

CP201 = test: as above; settings: P. falciparum in erythrocytes, SYBR Green DNA, 72 h; series mostly up to 28.7 µM
In short: as §1

CP203 = test: as above; settings: P. falciparum in erythrocytes, SYBR Green DNA, 72 h; series mostly up to 28.7 µM
In short: as §1

CP211 = test: as above; settings: P. falciparum in erythrocytes, SYBR Green DNA, 72 h; series mostly up to 28.7 µM
In short: as §1

CP215 = test: as above; settings: P. falciparum in erythrocytes, SYBR Green DNA, 72 h; series mostly up to 28.7 µM
In short: as §1

CP217 = test: as above; settings: P. falciparum in erythrocytes, SYBR Green DNA, 72 h; series mostly up to 28.7 µM
In short: as §1

CP237 = test: as above; settings: P. falciparum in erythrocytes, SYBR Green DNA, 72 h; series mostly up to 28.7 µM
In short: as §1

CP238 = test: as above; settings: P. falciparum in erythrocytes, SYBR Green DNA, 72 h; series mostly up to 28.7 µM
In short: as §1

CP247 = test: as above; settings: P. falciparum in erythrocytes, SYBR Green DNA, 72 h; series mostly up to 28.7 µM
In short: as §1

[2] = at 28.7 µM (top of the series), parasite line A
[3] = at 28.7 µM (top of the series), parasite line B
[4] = at 12.8 µM (top of the series), parasite line A
[5] = at 12.8 µM (top of the series), parasite line B
Potency means the concentration at half of the fitted maximal effect.

O=C(COc1ccc(Cl)cc1)N1CCN(Cc2ccc3c(c2)OCO3)CC1
inactive: activity, negative = inhibition [1, 2] 11% | activity, negative = inhibition [1, 3] 10.8% | Potency (3D7) | Potency (7G8) | Potency (AA1029) | Potency (AS120) | Potency (ATS189) | Potency (ATS95) | Potency (C2A) | Potency (CP185) | Potency (CP191) | Potency (CP192) | Potency (CP194) | Potency (CP201) | Potency (CP203) | Potency (CP211) | Potency (CP215) | Potency (CP217) | Potency (CP237) | Potency (CP238) | Potency (CP247)

OCc1ccccc1O
inactive: activity, negative = inhibition [1, 2] 6.96% | activity, negative = inhibition [1, 3] 8.72% | Potency (3D7) | Potency (7G8) | Potency (AA1029) | Potency (AS120) | Potency (ATS189) | Potency (ATS95) | Potency (C2A) | Potency (CP185) | Potency (CP191) | Potency (CP192) | Potency (CP194) | Potency (CP201) | Potency (CP203) | Potency (CP211) | Potency (CP215) | Potency (CP217) | Potency (CP237) | Potency (CP238) | Potency (CP247)

COC(=O)[C@@H]1CC2=CC(=O)CC[C@]2(C)[C@@]23O[C@@H]2C[C@@]2(C)[C@@H](CC[C@@]24CCC(=O)O4)[C@H]13
inactive: activity, negative = inhibition [1, 2] 8.39% | activity, negative = inhibition [1, 3] 17.6% | Potency (3D7) | Potency (7G8) | Potency (AA1029) | Potency (AS120) | Potency (ATS189) | Potency (ATS95) | Potency (C2A) | Potency (CP185) | Potency (CP191) | Potency (CP192) | Potency (CP194) | Potency (CP201) | Potency (CP203) | Potency (CP211) | Potency (CP215) | Potency (CP217) | Potency (CP237) | Potency (CP238) | Potency (CP247)

Cc1ncc(CSSCc2cnc(C)c(O)c2CO)c(CO)c1O
inactive: activity, negative = inhibition [1, 2] 0.466% | activity, negative = inhibition [1, 3] -3.16% | Potency (3D7) | Potency (7G8) | Potency (AA1029) | Potency (AS120) | Potency (ATS189) | Potency (ATS95) | Potency (C2A) | Potency (CP185) | Potency (CP191) | Potency (CP192) | Potency (CP194) | Potency (CP201) | Potency (CP203) | Potency (CP211) | Potency (CP215) | Potency (CP217) | Potency (CP237) | Potency (CP238) | Potency (CP247)

C[C@]12CC[C@@H]3c4ccc(O)cc4CC[C@H]3[C@@H]1CC[C@@H]2O
inactive: activity, negative = inhibition [1, 2] 14.2% | activity, negative = inhibition [1, 3] 10.8% | Potency (3D7) | Potency (7G8) | Potency (AA1029) | Potency (AS120) | Potency (ATS189) | Potency (ATS95) | Potency (C2A) | Potency (CP185) | Potency (CP191) | Potency (CP192) | Potency (CP194) | Potency (CP201) | Potency (CP203) | Potency (CP211) | Potency (CP215) | Potency (CP217) | Potency (CP237) | Potency (CP238) | Potency (CP247)

NCCCC[C@H](N[C@@H](CCc1ccccc1)C(=O)O)C(=O)N1CCC[C@H]1C(=O)O
inactive: activity, negative = inhibition [1, 4] 2.09% | activity, negative = inhibition [1, 5] 0.712% | Potency (3D7) | Potency (7G8) | Potency (AA1029) | Potency (AS120) | Potency (ATS189) | Potency (ATS95) | Potency (C2A) | Potency (CP185) | Potency (CP191) | Potency (CP192) | Potency (CP194) | Potency (CP201) | Potency (CP203) | Potency (CP211) | Potency (CP215) | Potency (CP217) | Potency (CP237) | Potency (CP238) | Potency (CP247)

Cc1cccn2c(=O)c(-c3nnn[nH]3)cnc12
inactive: activity, negative = inhibition [1, 2] 7.08% | activity, negative = inhibition [1, 3] 2.69% | Potency (3D7) | Potency (7G8) | Potency (AA1029) | Potency (AS120) | Potency (ATS189) | Potency (ATS95) | Potency (C2A) | Potency (CP185) | Potency (CP191) | Potency (CP192) | Potency (CP194) | Potency (CP201) | Potency (CP203) | Potency (CP211) | Potency (CP215) | Potency (CP217) | Potency (CP237) | Potency (CP238) | Potency (CP247)

CN(C)/N=N/c1nc[nH]c1C(N)=O
inactive: activity, negative = inhibition [1, 2] 8.05% | activity, negative = inhibition [1, 3] 1.17% | Potency (3D7) | Potency (7G8) | Potency (AA1029) | Potency (AS120) | Potency (ATS189) | Potency (ATS95) | Potency (C2A) | Potency (CP185) | Potency (CP191) | Potency (CP192) | Potency (CP194) | Potency (CP201) | Potency (CP203) | Potency (CP211) | Potency (CP215) | Potency (CP217) | Potency (CP237) | Potency (CP238) | Potency (CP247)

CCCCCCC[N+](CC)(CC)CCCCc1ccc(Cl)cc1
active: Potency ([1]; parasite line A) 1.78 µM | Potency ([1]; parasite line B) 2.24 µM | Potency (3D7) 1.41 µM | Potency (7G8) 0.631 µM | Potency (AA1029) 2 µM | Potency (AS120) 2.51 µM | Potency (ATS189) 2.82 µM | Potency (ATS95) 2.24 µM | Potency (C2A) 1.58 µM | Potency (CP185) 2 µM | Potency (CP191) 2 µM | Potency (CP192) 2.03 µM | Potency (CP194) 2.28 µM | Potency (CP201) 2.56 µM | Potency (CP203) 1.81 µM | Potency (CP211) 1.44 µM | Potency (CP215) 2.03 µM | Potency (CP217) 2.82 µM | Potency (CP237) 2.82 µM | Potency (CP238) 2.51 µM | Potency (CP247) 2.51 µM

CCn1cc(C(=O)O)c(=O)c2cnc(N3CCCC3)nc21
inactive: activity, negative = inhibition [1, 4] -13.8% | activity, negative = inhibition [1, 5] 2.72% | Potency (3D7) | Potency (7G8) | Potency (AA1029) | Potency (AS120) | Potency (ATS189) | Potency (ATS95) | Potency (C2A) | Potency (CP185) | Potency (CP191) | Potency (CP192) | Potency (CP194) | Potency (CP201) | Potency (CP203) | Potency (CP211) | Potency (CP215) | Potency (CP217) | Potency (CP237) | Potency (CP238) | Potency (CP247)

CC(=O)Oc1ccc(C(=C2CCCCC2)c2ccc(OC(C)=O)cc2)cc1
inactive: activity, negative = inhibition [1, 2] 6.38% | activity, negative = inhibition [1, 3] 9.72% | Potency (3D7) | Potency (7G8) | Potency (AA1029) | Potency (AS120) | Potency (ATS189) | Potency (ATS95) | Potency (C2A) | Potency (CP185) | Potency (CP191) | Potency (CP192) | Potency (CP194) | Potency (CP201) | Potency (CP203) | Potency (CP211) | Potency (CP215) | Potency (CP217) | Potency (CP237) | Potency (CP238) | Potency (CP247)
